The nature of test [1]: CCTE_Deisenroth_5AR_NBTE_donor: CCTE's 5alpha-reductase NanoBRET Target Engagement Assay […], Deisenroth Lab (AID 2284319). The following applies: actives raise or lower the signal. The method, boiled down: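 SRD5A2-NanoLuc, HEK293T, 20 h expression. Chemical 10 nM - 29.9 uM, 8 conc, duplicate; 3 h preincubation + 2 h testosterone tracer. Nano-Glo substrate plus extracellular NanoLuc inhibitor; donor lum 460 nm. DMSO baseline, bidirectional fit.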
For orientation: In BRET a luciferase serves as donor, and the signal depends on an acceptor being close.

Test [2] can be described thus: CCTE_Deisenroth_5AR_NBTE_acceptor: CCTE's 5alpha-reductase NanoBRET Target Engagement Assay - Autofluorescence Screen, Deisenroth Lab (AID 2284321).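 Note: compound fluorescence in the acceptor channel under 460 nm excitation flags autofluorescence artifacts.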 The following applies: actives raise or lower the signal. The method, boiled down:
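Acceptor-channel fluorescence flags artifacts, with excitation fixed at 460 nm. Nominal 100 uM chemical samples were read in triplicate runs, and signal changes were fitted in both directions relative to DMSO.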

The test system of test [3] is SRD5A2 (gene 6716). In words: CCTE_Deisenroth_5AR_NBTE_ratio: CCTE's 5alpha-reductase NanoBRET Target Engagement Assay - Ratio, Deisenroth Lab (AID 2284322). To be noted: actives raise or lower the signal. The method in brief: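 HEK293T cells transiently expressing an SRD5A2-NanoLuc fusion (20 h post-transfection) were exposed to test chemical (10 nM - 29.9 uM, 8 points) for 3 h, then testosterone tracer for a further 2 h. Acceptor/donor BRET ratio was fitted bidirectionally against DMSO baseline.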

In test [4] the test system is SERPINA7 (gene 6906). In words: CCTE_GLTED_hTBG: CCTE's human Thyroxine-binding Globulin (TBG) Inhibition Assay, Great Lakes Toxicology and Ecology Division (GLTED) Lab (AID 2284343; active = hit-call score of the fitted dose curve at least 0.9, where 1 is the maximum;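 note: active chemicals lower fluorescence versus DMSO baseline by displacing probe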). The method in brief:
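Cell-free displacement of the fluorescent probe ANSA from human thyroxine-binding globulin after 2 h exposure. Read-out at ex 380/em 475 nm; DMSO baseline.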

The nature of test [5]: CCTE_Deisenroth_DEVTOX-GLR_legacy_CellCount: (Legacy) Viability Assessment in CCTE's DevTox GLR-Endo Assay, Deisenroth Lab (AID 2284331). The following applies: actives raise or lower the signal. The method, boiled down: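 Viability is taken from imaged nuclei counts in fixed RUES2-GLR cultures after 48 h of differentiation under two 24 h-spaced chemical exposures, 10 concentrations from 1 nM to 200 uM, gain or loss versus DMSO baseline.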

Test [6] can be described thus: IUF_NPC1_cytotoxicity_72hr: Cytotoxicity Assessment at 72 hours in the Leibniz Research Institute for Environmental Medicine (IUF) Neural Progenitor Cell Proliferation Assay (NPC1) (AID 2284332; active = hit-call score of the fitted dose curve at least 0.9, where 1 is the maximum;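 note: rising LDH signal means more cytotoxicity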). The method in brief:
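Cytotoxicity by LDH membrane-integrity assay on medium supernatants, fluorescence via resazurin reduction, after 3-day single exposure of primary hNPC spheres at 37C, pH 7.2-7.6 with growth factors. Fitted upward against baseline.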

Test [7] relates to SRY-box transcription factor 17 (SOX17) Protein Expression, Deisenroth Lab, SOX17 (gene 64321). In words: CCTE_Deisenroth_DEVTOX-GLR_legacy_Sox17: (Legacy) CCTE's DevTox GLR-Endo Assay Evaluation of SRY-box transcription factor 17 (SOX17) Protein Expression, Deisenroth Lab (AID 2284341). To be noted: actives raise or lower the signal. The method in brief:
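Endoderm-differentiation readout in RUES2-GLR human pluripotent cells at 48 h, concentrations spanning 1 nM - 200 uM. Sox17-positive cells divided by total cell count; gain or loss relative to DMSO solvent control, n=4 experimental replicates.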

For test [8], the system named is SRY-box transcription factor 2 (SOX2) Protein Expression, Deisenroth Lab, SOX2 (gene 6657). In words: CCTE_Deisenroth_DEVTOX-GLR_legacy_Sox2: (Legacy) CCTE's DevTox GLR-Endo Assay Evaluation of SRY-box transcription factor 2 (SOX2) Protein Expression, Deisenroth Lab (AID 2284346). The method, boiled down: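 Two exposures, 24 h apart, during 48 h defined-media differentiation of seeded RUES2-GLR cells; nuclei-stained cells imaged. Sox2 positivity called at 5x BMAD above endoderm control median, DMSO median subtracted.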

Test [9] relates to SRY-box transcription factor 17 (SOX17) Protein Expression, Deisenroth Lab, SOX17 (gene 64321). Description: CCTE_Deisenroth_DEVTOX-GLR_Endo_SOX17: CCTE's DevTox GLR-Endo Assay Evaluation of SRY-box transcription factor 17 (SOX17) Protein Expression, Deisenroth Lab (AID 2284413). The method, boiled down:
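Fluorescent microscopy of a SOX17 reporter in RUES2-GLR pluripotent cells scored endoderm differentiation after 48 h and two 24-h-spaced exposures. Values are percent change in SOX17+ population against 0.2% DMSO, n=4 experimental replicates.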

Test [10] concerns Brachyury (BRA) Protein Expression, TBXT (gene 6862). Description: CCTE_Deisenroth_DEVTOX-GLR_Endo_BRA: CCTE's DevTox GLR-Endo Assay Evaluation of Brachyury (BRA) Protein Expression, Deisenroth Lab (AID 2284417). The method in brief: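 Read-out: BRA+ cell count divided by total cell count by high-content imaging (5 fields per well), expressed relative to 0.2% DMSO solvent control. RUES2-GLR cells dosed twice over a 48 h differentiation; concentrations 1 nM - 200 uM.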

A short description of test [11]: TAMU_PeakParms_SingleDonor1434_Asystole: Texas A&M University (TAMU) 1.5-hr Human Induced Pluripotent Stem Cell (iPSC)-derived Cardiomyocytes Calcium (Ca+2) Flux Assay for Cardiotoxicity: Asystole (quiescence of beating) (AID 2284328; active = hit-call score of the fitted dose curve at least 0.9, where 1 is the maximum). The method in brief:
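Human iPSC-derived cardiomyocytes (donor 1434) were exposed to 0.2, 1, 10 and 100 uM compound in 0.5% DMSO for 90 min at 37C. Ca2+-dye fluorescence gave average peak frequency; POD is EC95, a 95% beat-rate drop versus DMSO.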

Test [12] concerns Brachyury (BRA) Protein Expression, Deisenroth Lab, TBXT (gene 6862). Description: CCTE_Deisenroth_DEVTOX-GLR_legacy_Bra: (Legacy) CCTE's DevTox GLR-Endo Assay Evaluation of Brachyury (BRA) Protein Expression, Deisenroth Lab (AID 2284329). The method, boiled down:
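High-content imaging of fixed RUES2-GLR cells after a 48-hour differentiation with two compound exposures yields percent cells whose Bra signal exceeds pluripotent control median by 5x BMAD; values are baseline-corrected to DMSO.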

Test [13] in a line: VALA_TUBHUV_Antagonist_TubuleLength: VALA Sciences human Umbilical Vein Endothelial Tubule Formation (TUBHUV) Antagonism Assay (AID 2284325; active = hit-call score of the fitted dose curve at least 0.9, where 1 is the maximum). The method in brief:
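Tubule length was imaged via CD31 immunofluorescence after a further 3-day compound exposure in 10 ng/ml VEGF, following 3-day pre-culture of HUVEC with HDF at 1:3. Vehicle 0.1% DMSO; suramin (100 uM) inhibition control.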

A short description of test [14]: VALA_TUBHUV_Agonist_TubuleLength: VALA Sciences human Umbilical Vein Endothelial Tubule Formation (TUBHUV) Agonism Assay (AID 2284337; active = hit-call score of the fitted dose curve at least 0.9, where 1 is the maximum). The method, boiled down: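 Tubule length quantified by CD31 immunofluorescence imaging after fixation. HUVEC-HDF co-cultures (1:3) pre-grown 3 days with 10 ng/ml VEGF, then dosed 3 days in VEGF medium; 0.1 % DMSO vehicle baseline.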

A short description of test [15]: VALA_TUBIPS_Agonist_CellCount: Viability Assessment in the VALA Sciences human iPS-derived Endothelial Tubule Formation (TUBIPS) Agonism Assay (AID 2284338; active = hit-call score of the fitted dose curve at least 0.9, where 1 is the maximum).
Test [16] in a line: VALA_TUBIPS_Antagonist_CellCount: Viability Assessment in the VALA Sciences human iPS-derived Endothelial Tubule Formation (TUBIPS) Antagonism Assay (AID 2284335; active = hit-call score of the fitted dose curve at least 0.9, where 1 is the maximum).
Test [17] can be described thus: VALA_MIGHUV1_ScratchOnly_WoundArea: VALA Sciences human Umbilical Vein Endothelial Cell Migration (MIGHUV) Assay, Area of Scratch Wound Inhibited Recovery (AID 2284336; active = hit-call score of the fitted dose curve at least 0.9, where 1 is the maximum). The method, boiled down:
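Wound area remaining after 24 h recovery imaged by Hoechst nuclear fluorescence in scratched HUVEC cultures, chemicals added within 30 min of scratching across a 6-point series. Gain of signal fitted against 0.1% DMSO; cytochalasin D positive control.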

A short description of test [18]: CCTE_Mundy_HCI_iCellGluta_NOG_NeuronCount: CCTE's Neurite Outgrowth Assay in iCellGluta cells for Neuron Count, Mundy Lab (AID 2284340; active = hit-call score of the fitted dose curve at least 0.9, where 1 is the maximum;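 note: cells fixed about 48 h after compound addition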). The method, boiled down: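 Neuron count read by automated high-content imaging of Hoechst 33342 and betaIII-tubulin/Alexa Fluor-488 labelling in human iPSC glutamatergic neurons. Activity fitted relative to DMSO.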
A short description of test [19]: CCTE_Mundy_HCI_iCellGluta_NOG_NeuriteCount: CCTE's Neurite Outgrowth Assay in iCellGluta cells for Neurite Count, Mundy Lab (AID 2284342; active = hit-call score of the fitted dose curve at least 0.9, where 1 is the maximum;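 note: chemical exposure about 48 hours starting 2 hours after plating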).

The source of these data is PubChem BioAssay (EPA / NIEHS).

Molecules are shown by their SMILES. Records with an inconclusive call do not appear. Activity calls are given as the source filed them. Rule for the calls, unless noted: active = hit-call score of the fitted dose curve at least 0.9, where 1 is the maximum; inactive = score below 0.9.

Broadly, the AC50 is the concentration giving half of the maximal activity seen. As for `Cc1c(C)c2c(c(C)c1O)CCC(C)(COc1ccc(CC3SC(=O)NC3=O)cc1)O2` (configuration not stated), the compound was called inactive in test [1] and in [2]. In addition, the AC50 is 29.7 µM (active) in test [3] and 8.3 µM (active) in test [4].

For the compound `CCCCc1nc2cccnc2n1Cc1ccc(-c2ccccc2-c2nnn[nH]2)cc1`, in [4], the AC50 was 33.7 µM (active).

With `O=C1NC(=O)C(c2ccccc2)(c2ccccc2)N1`, the compound was called inactive in [5], in test [6], in test [7], in [8] and in [9]. The AC50 in test [4] was 17.4 µM (active); in test [10], 100 µM (active).

On to `O=Cc1ccccc1C=O`, for which the half-maximal activity concentration (AC50) in [4] is 8.72 µM (active).

Turning to `O=C(O)CC(O)(CC(=O)O)C(=O)O`, the result in [11] was inactive.

Take `O=C(Oc1ccccc1)c1cccc(C(=O)Oc2ccccc2)c1`: the AC50 in [4] was 9.91 µM (active).

`O=C(O)c1cccnc1`: the outcome in test [12], in test [5], in [7], in test [8], in test [9] and in test [10] was inactive.

On to `S=c1[nH]c2ccccc2s1`, for which, in test [4], the AC50 is 36.4 µM (active).

In the case of `CCCCC(CC)COP(=O)(OCC(CC)CCCC)OCC(CC)CCCC` (configuration not stated), the figures for the AC50 in [13] and in test [15] were 10 µM (active) and 0.00227 µM (active), respectively. Further, the result in [14] was inactive.

`Cc1ccc(-c2cc(C(F)(F)F)nn2-c2ccc(S(N)(=O)=O)cc2)cc1`: the compound was classed as inactive in test [16], in test [17] and in test [15].

For the compound `Cc1cn([C@H]2C=C[C@@H](CO)O2)c(=O)[nH]c1=O`, the compound was classed as inactive in test [12], in [5], in test [7], in test [8], in test [9] and in test [10].

On to `Cc1cc(Cc2ccc(N)c(C)c2)ccc1N`, for which, in [4], the AC50 was 24 µM (active).

With `CCCCCCC(C=O)=Cc1ccccc1`, the AC50 in [4] was 21.5 µM (active).

As to `O=C1c2c(O)cccc2Cc2cccc(O)c21`, the result in [1] and in test [2] was inactive. Further, the AC50 was 75.5 µM (active) in test [3] and 41.1 µM (active) in test [4].

For the compound `OCC(O)CO`, the compound was classed as inactive in [6], in [18] and in test [19].

`Nc1nc(=S)c2[nH]cnc2[nH]1`: in test [11], the result was inactive.

Take `C/C=C/C=C/C(=O)O`: the compound was called inactive in [1], in test [2] and in test [3].
